89 compounds from PubChem BioAssay AID602252 (Broad Institute, 2012) can be followed below.

As usually defined, the inhibition is the change of the read-out against control, counted positive when it falls.

SMILES strings stand for the structures. The whole screen tested about 300,000 compounds, of which about 2,700 (0.9%) were called active. Many of the other results were omitted from the sample, so actives are more common in it than they were. Unmarked numbers belong to inactive results.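 How the source made its calls: active means mean inhibition of at least 30% with at least half of replicates also reaching 30%; inconclusive means no clear call, values can overlap the other calls; inactive means the rest.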

The experiment has as its target Golgi-associated PDZ and coiled-coil motif-containing protein (Homo sapiens) (UniProt Q9HD26). Nature of the experiment: blockade of CAL PDZ-reporter peptide interaction – biochemical, fluorescence polarization, untagged CAL PDZ, HTS, primary screen (AID 602252).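 Further: 0% = DMSO neutral control and 100% = excess unlabeled competitor peptide PRC23.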 The following applies: purified CAL PDZ, TMR-peptide fluorescence polarization, 1 h; at 24.9 µM; stronger effect = higher value. (In general: Polarisation of emitted light reports the rotation of a fluorescent probe.)
As to `C=CCCC(=O)N1C[C@H]2CON(C)[C@H]2C[C@H]1c1cccc(Nc2ccccc2)c1`, the inhibition is 1.45%.

For `O=C(NCc1ccccc1Cl)C1CCN(S(=O)(=O)N2CCOCC2)CC1`, the inhibition was 137% (active). The result for `C(#CCN1CCOCC1)CCCN1CCOCC1` reads -3.29%; that for `COc1ccc(C)cc1NC(=O)CN1c2cccc3cccc(c23)S1(=O)=O`, -0.836%; that for `Cc1ccc(NC(=O)c2ccc(Cl)nc2)cc1S(=O)(=O)N1CCOCC1`, -1.23%.

Turning to `COc1cc(/C=C2/C(=O)ON=C2C)ccc1OCc1ccccc1F`, the inhibition is -3.18%.

In the case of `O=C(CNC(=O)c1ccccc1F)OCC(=O)c1c[nH]c2ccccc12`, the inhibition is 53.7% (active).

In the case of `Cc1cnc(NC(=O)CSc2c(Cl)cccc2Cl)s1`, the inhibition is -4.72%.

`OC(c1nc2ccc(F)cc2[nH]1)C(O)c1nc2ccc(F)cc2[nH]1` (centres undefined): the inhibition is 37% (active). For `COc1cccc(C(=O)N2CCCC(CCC(=O)NCc3ccc(F)c(F)c3)C2)c1` (centres undefined), the inhibition was -10.1%. For `O=C(Nc1ccn(CCCNCc2ccc3[nH]ccc3c2)c(=O)n1)OCc1ccccc1` the value was -6.18%; for `Cc1ccc(C(=O)C[n+]2cc(-c3ccccc3)n3c2CCCCC3)cc1`, -2%; for `O=C(NCCc1ccccc1)c1cccc(NC(=O)c2ccccc2)c1`, -3.44%. For `CC(C)OC(=O)c1c(NC(=O)c2ccco2)sc2c1CCCC2` the value was -1.93%; for `COC(=O)c1ccc(NC(=S)Nc2cccc(C)n2)cc1`, 52.8% (active). For `CCOC(=O)c1ccccc1NC(=O)CSc1nc2c(sc(=S)n2CC)c(=O)[nH]1` the value was -5.33%. Consider `COc1ccc(CC(NC(C)=O)C(=O)NC2CCN(C(=O)C3CC3)CC2)cc1OC` (centres undefined), for which the inhibition was 5.28%. Consider `CCN(CC)CCCNC(=O)c1ccc2c(=O)n(Cc3ccc4c(c3)OCO4)c(=S)[nH]c2c1`, for which the inhibition is -3.92%. The result for `Cc1cc(=O)oc2cc(OCC(=O)Nc3nnc(C4CC4)s3)ccc12` reads 51.4% (active). For `C[C@H](O)[C@@H]1C(=O)N2CCc3ccc(N4CCOCC4)cc3[C@@H]2C[C@@H]1N(C)C(=O)C(C)(C)C` the value was -2.27%; for `Cc1ccc(NC(=O)C2CCC(C(C)(C)C)CC2)cc1S(=O)(=O)N1CCOCC1` (centres undefined), -5.24%. For `COc1cc(O)c2c(=O)c3c(O)c(O)ccc3oc2c1OC` the value was -1.48%; for `CCn1c(-c2ccncc2)n[nH]c1=S`, -0.231%.

On to `O=C(O)c1ccc([N+](=O)[O-])cc1Sc1ccsc1`, for which the inhibition was -2.87%. The result for `C=CCC[C@H](Cc1ccc(F)cc1)C(=O)OC[C@@H](NC(=O)[C@@H](CC=C)CC(=O)N[C@H](CO)Cc1ccccc1)C(C)(C)C` reads 40.2% (active).

On to `Oc1ccc(-c2nc3ccccc3nc2-c2ccc(O)cc2O)c(O)c1`, for which the inhibition was 89% (active). As for `C=CCn1c(COc2ccccc2F)nnc1SCC(=O)N1CC(=O)Nc2ccccc21`, the inhibition is 56% (active). The result for `CCOc1ccc(-c2nc(C)sc2CC(=O)O)cc1` reads -0.665%; that for `O=C(Nc1ccc(N2CCOCC2)cc1)c1ccc(-c2ccccc2[N+](=O)[O-])o1`, -1.55%.

For the compound `COc1ccc(C)cc1NC(=O)Nc1ccccc1SC`, the inhibition was -2.98%.

Consider `O=[N+]([O-])c1cc2ccccc2nc1-c1ccccc1`, for which the inhibition was 3.37%. For `Cc1cc(C)c(C#N)c(N2CCC(C(N)=O)CC2)n1` the value was 47.5% (active); for `CCCCN1CC(CO)Oc2cccc(F)c2S1(=O)=O` (centres undefined), -3.69%. The result for `COCCNC(=O)C1CCN(S(=O)(=O)c2ccc3c(c2)OCCO3)CC1` reads -1.23%; that for `COc1cccc(/C=C2/SC(=S)N(CC(=O)NC3C=CS(=O)(=O)C3)C2=O)c1` (centres undefined), -6.25%. The result for `COc1ccc(NC(=O)C(C)N2c3cccc4cccc(c34)S2(=O)=O)c(OC)c1` (centres undefined) reads 62.5% (active). In the case of `CCCCCC1CC(COc2ccccc2)OC1=O` (centres undefined), the inhibition was 8.53%. For `Cc1ccc(S(=O)(=O)CCC(=O)OCC(=O)N(C)Cc2ccccc2)cc1` the value was -0.906%; for `O=C(CNC(=O)c1ccc(F)cc1)c1ccccc1`, -6.34%. The result for `CS(=O)(=O)N(CC(=O)Nc1ccc(Cl)c(Cl)c1)C1CCCCC1` reads 51.4% (active); that for `COc1ccc(/C=C(/NC(=O)c2ccccc2)C(=O)Nc2cccc(C(=O)O)c2)cc1`, -4.34%. The result for `C/C=C/c1ccc(OCC(=O)NNC(=O)CN(C)S(=O)(=O)c2ccc(C)cc2)c(OC)c1` reads -0.216%. Consider `Cc1ccc(OCC(=O)Nc2ccc(-c3nc4ncccc4o3)cc2)cc1`, for which the inhibition was 46% (active). For `C[C@H](CO)N1C[C@H](C)[C@@H](CN(C)Cc2ccc(-c3ccccc3)cc2)Oc2ccc(NC(=O)Cn3cnnn3)cc2C1=O` the value was -3.86%. The result for `COCC(=O)N(C)[C@H]1C[C@H]2c3cc(Oc4ccccc4C)ccc3CCN2C(=O)[C@H]1[C@H](C)O` reads -3.46%; that for `Cn1c(CCN2CCCC2)nc2cc(NS(=O)(=O)c3ccccc3)ccc21`, -2.75%; that for `CCN(CC)S(=O)(=O)c1ccc(Cl)c(C(=O)NCCN2CCOCC2)c1`, 34.1% (active). For `C/C(=N/Nc1nc(-c2ccccc2)c(CC(=O)O)s1)c1ccccc1` the value was 2.17%.

As for `CC(NCCO)C(=O)C12CC3CC(CC(C3)C1)C2` (centres undefined), the inhibition was 4.83%. For `O=C(N[C@@H]1C/C=C\C[C@@H](CC(=O)N(CCO)Cc2ccccc2)C(=O)N[C@H](Cc2ccccc2)COC1=O)OCC1c2ccccc2-c2ccccc21` the value was 14.1%. Consider `CCCCN(CC(=O)Nc1cccc(S(=O)(=O)N2CCCC2)c1)Cc1nc2ccccc2c(=O)[nH]1`, for which the inhibition was -3.98%. The result for `CCNC(=S)Nc1ccc(OC(F)(F)F)cc1` reads -0.766%; that for `Cc1ccc(C(=O)NCCNC(=O)c2ccccc2)cc1`, 10.7%.

Take `Cc1cccn2c(=O)c(/C=C(\C#N)S(=O)(=O)c3ccc(Cl)cc3)c(N3CCC(C(N)=O)CC3)nc12`: the inhibition was 3.73%.

Consider `COc1ccccc1CNC(=O)C1CCN(S(=O)(=O)c2ccc3c(c2)OCCO3)CC1`, for which the inhibition was 80.2% (active). The result for `CC(=O)Nc1ccc(NC(=S)NC(=O)c2ccc([N+](=O)[O-])c(C)c2)cc1` reads -0.773%; that for `NS(=O)(=O)c1ccc(CCNC(=O)c2ccc(Cl)c(S(=O)(=O)N3CCCCCC3)c2)cc1`, -16.5%; that for `COc1ccc(S(=O)(=O)N2CCOCC2)cc1NC(=O)c1ccc(OCC(C)C)c(OC)c1`, -4%.

Consider `CCOC(=O)c1sc2nc(C)[nH]c(=O)c2c1C`, for which the inhibition was -5.61%.

For the compound `CCCN(CCC)S(=O)(=O)c1cc2c(cc1Br)CCN2C(=O)CC`, the inhibition was 0.953%. The result for `N#CC1(Nc2ccc(-c3ccc(Cl)cc3)cc2)CCCC1` reads -1.39%. The result for `CCOc1ccc(N/C(N)=N/c2nc(C)c(C)c(=O)[nH]2)cc1` reads 42% (active); that for `CC(C)[C@@H](C(=O)OCC(=O)c1ccc2c(c1)NC(=O)CO2)N1C(=O)c2ccccc2C1=O`, -3.95%; that for `COC(=O)Cc1c(-c2[nH]c3ccccc3c2CC(=O)OC)[nH]c2ccccc12`, -2.69%. Take `Cc1cccc(OCC(O)CN2CCN(S(=O)(=O)c3ccc(C)cc3C)CC2)c1` (centres undefined): the inhibition is 1.68%. As to `CCOC(=O)c1c(NC(=S)NC)sc2c1CCCC2`, the inhibition was 2.4%. The result for `CCCCNc1c(-c2ccc(OC)c(Sc3ccc(OC)cc3)c2)nc2ccc(Cl)cn12` reads 0.771%; that for `O=C(C[C@H]1C[C@H](C(=O)N2CCOCC2)[C@@]2(CCC3CCCC3)c3[nH]c4ccc(Cl)cc4c3CCN2C1=O)NCc1ccco1`, 4.95%.

`COc1cccc(C=CC(=O)C=CC=Cc2ccccc2)c1`: the inhibition was 0.692%. For `Cc1cc(N/N=C/c2ccccc2F)c2ccccc2n1` the value was 30.5% (active). For `COc1ccc2[nH]c3c(c2c1)CCN1C(=O)C(CC(=O)NCc2cccc(C(F)(F)F)c2)C[C@H](C(=O)N2CCOCC2)[C@@]31C` (some centres undefined) the value was -2.83%; for `CN(Cc1ccccc1)C(=O)c1ccc(COc2ccccc2)cc1`, -2.72%; for `c1ccc(-c2c[nH]c(-c3ccccc3)c2)cc1`, -3.72%. For `C=CCSc1nc2c(c(=O)[nH]c(=O)n2C)n1Cc1ccccc1` the value was 59.3% (active); for `O=C(CSc1nc2ccccc2c(=O)n1Cc1ccc(F)cc1)NCC1CCCO1` (centres undefined), 0.714%.

For the compound `Cc1cc(C)cc(OCC(=O)Nc2ccc(N3CCOCC3)cc2N2CCOCC2)c1`, the inhibition is -3.82%. As to `CCc1ccc(CN(C)C(C)C(=O)Nc2ccc(S(=O)(=O)N3CCCC3)cc2)cc1` (centres undefined), the inhibition was 2.24%. As to `CS(=O)(=O)N(CC(=O)Nc1ccc(F)cc1)C1CCCCC1`, the inhibition is -14.6%.

As to `CC(OC(=O)CCCOc1ccccc1)C(=O)Nc1ccc(Cl)cn1` (centres undefined), the inhibition was -3.1%. For `Cn1nc(C(C)(C)C)c([N+](=O)[O-])c1C(N)=O` the value was -0.311%; for `COc1ccccc1-n1nnnc1SCC(=O)NC(=O)Cc1ccccc1`, 0.182%. For `CC(=O)c1ccc(NC(=O)C(C)OC(=O)c2ccc(NS(=O)(=O)c3ccc4[nH]c(=O)[nH]c4c3)cc2)cc1` (centres undefined), the inhibition was -8.65%. For `C=CCNC(=S)N/N=C/c1ccc(OCc2ccccc2)cc1` the value was 51.2% (active); for `CCOc1ccc(S(=O)(=O)Nc2nc3cc(OC)ccc3s2)cc1`, 1.2%; for `O=C(NCc1ccccc1)c1cccc(NC(=O)C2CCCCC2)c1`, -1.61%.

On to `COc1ccccc1NC1=NC(c2ccc(Cl)cc2)N=C(N)N1` (centres undefined), for which the inhibition was 2.25%. In the case of `COc1ccc(CCNC(=O)c2ccc3c(c2)NC(=O)C(N2CCOCC2)S3)cc1OC` (centres undefined), the inhibition is -1.17%. For `COc1ccc(-c2nc3cc(C)ccn3c2NC2CCCCC2)cc1SC1CCCCC1` the value was -0.092%. For `CN(Cc1ccc(F)cc1)C(=O)COc1ccc2ccccc2c1` the value was -2.25%.
